{"source": "the supplement of paper PMC11417369", "note": "± gives the standard deviation of the averaged measurements. Over roughly 25,000 sequences, “ln(normalized median fluorescence intensity)” has its median near 8.6; the highest 2% begin near 10. The sample as a whole holds a higher share of the highest values than the screen did."}
{"tested_on": "PfAP2-EXP AP2 domain (GST-tagged)", "experiment": "gcPBM binding intensity (ln(normalized median fluorescence intensity)); higher = stronger DNA binding", "method_in_brief": "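In this array assay, P. falciparum DNA-binding domains with a GST tag, expressed in E. coli, were applied for 1 h to primer-extended double-stranded 36-bp intergenic genomic probes and negative controls on an Agilent 4 × 180k array. Bound protein was visualised with Alexa488 anti-GST antibody at 488 nm. Binding intensity is the highest Masliner-normalised natural-log median intensity across replicate spots of either probe orientation.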"}
{"sequence": "AACTGATTATTTTTTTGTACATATATAATAATATAT [XGTACX_site5953]", "gcPBM binding intensity (ln)": "8.61 ± 0.33"}
{"sequence": "AACACACACATATATATATATATATATATATATATA [GTGCAC_negctrl_site573]", "gcPBM binding intensity (ln)": "10 ± 0.47"}
{"sequence": "ATATATATATATATATGTACATAATTAATAATTAGA [XGTACX_site5672]", "gcPBM binding intensity (ln)": "10.3 ± 0.25"}
{"sequence": "ATAAAAAAAAAAAAAAGTACACATATAAAAGTATTG [XGTACX_site8265]", "gcPBM binding intensity (ln)": "8.42 ± 0.41"}
{"sequence": "TTATATCTTATAAAATGTACATAAAATATATAATAT [XGTACX_site7647]", "gcPBM binding intensity (ln)": "8.52 ± 0.26"}
{"sequence": "AAAATAATATTTAATACACACATAATTATAATATAA [CACACA_site782]", "gcPBM binding intensity (ln)": "8.48 ± 0.32"}
{"sequence": "TGGTAAATTTACCGTTGTACATTCATTTATAACATT [XGTACX_site8910]", "gcPBM binding intensity (ln)": "8.68 ± 0.42"}
{"sequence": "GTACAAATGTTGTGTATATATACACACATACATATA [XGTACX_negctrl_site276]", "gcPBM binding intensity (ln)": "8.69 ± 0.33"}
{"sequence": "ATATTTATGACCGTACGTACCTAACAATACAATCAA [XGTACX_site4511]", "gcPBM binding intensity (ln)": "8.67 ± 0.099"}
{"sequence": "AAAAAAAAAAAAAAAACACACACATATATATATATA [CACACA_site8571]", "gcPBM binding intensity (ln)": "10.1 ± 0.21"}
{"sequence": "TATATTTCAGGGGGGAGTACAAATTTTTTTATATAA [XGTACX_site1600]", "gcPBM binding intensity (ln)": "10.9 ± 0.38"}
{"sequence": "TAGTAATATGTATCCATACACACATACATTTTATTT [CACACA_site873]", "gcPBM binding intensity (ln)": "8.52 ± 0.41"}
{"sequence": "TCATAACAACTTTGTGTGCACATAAAACATGTATAT", "gcPBM binding intensity (ln)": "8.94 ± 0.3"}
{"sequence": "AAATATATAAAATATACACACAGTAATATATATATA [CACACA_site1385]", "gcPBM binding intensity (ln)": "9.52 ± 0.35"}
{"sequence": "CATATTTGCACTTTCACACATAAATATATAACTATA [CACACA_site6016]", "gcPBM binding intensity (ln)": "8.91 ± 0.31"}
{"sequence": "ATTTAGAAAAATAAAACACACATATATATGTAAATA [CACACA_site4113]", "gcPBM binding intensity (ln)": "8.66 ± 0.48"}
{"sequence": "TATATATTAAAACACACACACATATATATATATATA [CACACA_site3787]", "gcPBM binding intensity (ln)": "10 ± 0.38"}
{"sequence": "TCCACACAATTTATAACATGCAAAAAGGCAATAATA [TGCATGCA_site773]", "gcPBM binding intensity (ln)": "8.69 ± 0.42"}
{"sequence": "TTATTATTATTACTAGTGCATTAATTATATATGTAA", "gcPBM binding intensity (ln)": "8.72 ± 0.13"}
{"sequence": "TTGTTAATATATATATGTACTTATTTATTTATTTAT [XGTACX_site2274]", "gcPBM binding intensity (ln)": "8.51 ± 0.35"}
{"sequence": "TTTTTATTTGGTTGTGTACACATATATATATATATA [CACACA_site5844]", "gcPBM binding intensity (ln)": "10.2 ± 0.3"}
{"sequence": "TCGAACATTAACATAACACACATATATATATATATA [CACACA_site2900]", "gcPBM binding intensity (ln)": "10.2 ± 0.32"}
{"sequence": "ATCTAAACCTTTTGAGCACACATATATATATATATA [CACACA_site8526]", "gcPBM binding intensity (ln)": "9.86 ± 0.7"}
{"sequence": "TATATACATTTATGTACACACACATATATGTATATT [CACACA_site8971]", "gcPBM binding intensity (ln)": "8.59 ± 0.34"}
{"sequence": "AAAAATAAGATATATACACACATATAAATATAAATA [CACACA_site7396]", "gcPBM binding intensity (ln)": "8.51 ± 0.38"}
{"sequence": "GGTTAGACGAAATATACATGCAATGGAAAATAAGTT [TGCATGCA_site23]", "gcPBM binding intensity (ln)": "9.42 ± 0.24"}
{"sequence": "TATTACACATATTATACACACATATATTATATATAT [CACACA_site4951]", "gcPBM binding intensity (ln)": "8.69 ± 0.25"}
{"sequence": "CTAAAGTAAATTTAAGCACACACAACGAATTTTTAT [CACACA_site8599]", "gcPBM binding intensity (ln)": "8.65 ± 0.45"}
{"sequence": "ACATAATATACTATTGTGCACATATATATATATATA [GTGCAC_site9761]", "gcPBM binding intensity (ln)": "10.1 ± 0.45"}
{"sequence": "TTAATACTTTTTTCTGTACACACTTGATTTACTATA [CACACA_site2799]", "gcPBM binding intensity (ln)": "8.95 ± 0.44"}
{"sequence": "TTTTTTTTTTTTTTTTTTTATGTATACATATTTATA [TGCATGCA_negctrl_site234]", "gcPBM binding intensity (ln)": "8.28 ± 0.43"}
{"sequence": "TAATGAAAAAATAAAAGAATAAATAAATAAATAAAT [TGCATGCA_negctrl_site130]", "gcPBM binding intensity (ln)": "8.77 ± 0.3"}
{"sequence": "TTTTTAAAAATAACAGAAAAGAATTACAGATTTTTT [XGTACX_negctrl_site472]", "gcPBM binding intensity (ln)": "8.34 ± 0.41"}
{"sequence": "AAAGTGGCCATATATTTTTTTTTTTTTTTCCTTATT [CACACA_negctrl_site485]", "gcPBM binding intensity (ln)": "8.11 ± 0.53"}
{"sequence": "TATTACATTATATAAACATGCAAAACTATATATTAT [TGCATGCA_site601]", "gcPBM binding intensity (ln)": "8.63 ± 0.45"}
{"sequence": "TTATAATTTAATAAATGTACATAAATAATATACATA [XGTACX_site7271]", "gcPBM binding intensity (ln)": "8.26 ± 0.18"}
{"sequence": "CTAACAACCAAACGCACACACACAAAAAAAAAAATA [CACACA_site400]", "gcPBM binding intensity (ln)": "8.48 ± 0.42"}
{"sequence": "AAAATTTATATAAGCACACAAATATATATTTATATC [CACACA_site3291]", "gcPBM binding intensity (ln)": "8.55 ± 0.47"}
{"sequence": "ATAAAAAAATAAATTAGTACATATATATATATATAT [XGTACX_site6971]", "gcPBM binding intensity (ln)": "10.1 ± 0.35"}
{"sequence": "GTACAAAAAAAAATAAAATACATATATATATATATA [GTGCAC_negctrl_site364]", "gcPBM binding intensity (ln)": "10.1 ± 0.41"}
{"sequence": "TTTTGTTCTAATATGGGAACATAAATATTAAATATA [CACACA_negctrl_site1787]", "gcPBM binding intensity (ln)": "8.22 ± 0.45"}
{"sequence": "TATATATATATATACACACACACACCCATATATATA [CACACA_site2538]", "gcPBM binding intensity (ln)": "10.2 ± 0.24"}
{"sequence": "TATTATGTTATATATTGTACATGTTTATTGAAACAA [XGTACX_site5605]", "gcPBM binding intensity (ln)": "8.66 ± 0.21"}
{"sequence": "TATATATATTTATGTACACACACACCGATAAATAAA [CACACA_site4404]", "gcPBM binding intensity (ln)": "8.91 ± 0.48"}
